The list is not random: actives were taken first. Their share in the collection is about 17%.
HT1080 IDH1KD tx – kills HT-1080 cells with IDH1 knockdown. HT-1080 IDH1 knockdown viability, ATP luminescence, 48 h. Potency, µM (top dose mostly 46.1 µM), inactives show at the top dose activity, negative = toxicity, most hits filed as cytotoxic. hit rate 2% among 360,000;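 further: 0% = DMSO wells and -100% = cell-free medium wells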
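CellTiter-Glo luminescence after 48 h compound exposure at 37 degrees C of IDH1-knockdown HT-1080 cells in 5% FBS RPMI. %Activity scaled between DMSO wells and cell-free media wells, with curves fitted and assigned curve classes.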
TDP1 cell CPT – DT40-hTDP1 cell growth loss with CPT; Potency, µM (top dose mostly 46.2 µM), for the others: at the highest dose activity change, negative = growth inhibition, usual class: inhibitors; AID 686979; chicken DT40 Tdp1-/-;hTDP1 cells + 20 nM CPT, ATP luminescence, 48 h; hit rate 12% among 420,000; further: on the % scale 0 is the no-effect control and ±100 the full control effect; nearly all actives have a fitted effect of over 55% in size
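Chicken DT40 Tdp1-/- cells stably complemented with human TDP1 were seeded at 400 cells/well in medium containing 20 nM camptothecin, exposed to pin-transferred compounds, and grown at 37 °C for at least 48 hr. Viability was read as ATP luminescence.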
TGFb inhibitor – inhibitors of TGF-b signaling; hit rate 1.2% among 410,000; Potency, µM (series often up to 46.1 µM), without a hit: top-dose activity, negative = inhibition, most hits filed as inhibitors; AID 588855; HepG2 CAGA-GFP TGF-b/SMAD3 reporter, GFP fluorescence, 18 h; TGF-beta stimulated, 500 pg/mL final; further: on the % scale 0 is the no-effect control and ±100 the full control effect; nearly all actives have a fitted effect of over 65% in size
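GFP signal (ex488/em500-530) from TGF-beta-stimulated HEPG2 CAGA-GFP cells, 500 pg/mL final, 18 h at 37 degrees C in DMEM plus 1% FBS, normalized to unstimulated and DMSO-stimulated controls.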
HepG2 viability – HepG2 cytotoxicity, counter-screen for TGF-b inhibitors; HepG2 CAGA-GFP viability, ATP luminescence, 18 h; Potency, µM (series often up to 46.1 µM), inactives show top-dose activity change, negative = cytotoxicity, most hits filed as cytotoxic; hit rate 0.76% among 410,000
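HepG2 CAGA-GFP cells (1000/well, DMEM with 1% FBS) received compound, then TGF-beta at 500 pg/mL final, and were incubated 18 hours at 37 degrees C. Viability was read by CellTiter-Glo luminescence. Media-only wells were set as complete cell-killing and DMSO as no toxicity.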
TDP1 cell noCPT – qHTS for Inhibitors of human tyrosyl-DNA phosphodiesterase 1 (TDP1): qHTS in cells in absence of CPT | Potency, µM (series often up to 46.2 µM), without a hit: at the highest dose activity change, negative = growth inhibition, usual class: inhibitors | hit rate 15% among 420,000 | DT40 Tdp1-/- hTDP1 cells, no CPT, ATP luminescence, 48 h; further: on the % scale 0 is the no-effect control and ±100 the full control effect; nearly all actives have a fitted effect of over 55% in size
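Chicken DT40 Tdp1-/- cells stably complemented with human TDP1 were seeded at 400 cells/well with DMSO in place of 20 nM camptothecin. After compound pinning, cells grew at least 48 hr at 37 °C; viability read by CellTiter-Glo luminescence.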
HT1080-NT tox – kills 2HG-producing HT-1080-NT fibrosarcoma cells; HT-1080-NT fibrosarcoma viability, CellTiter-Glo ATP luminescence, 48 h; Potency, µM (highest dose often 46.1 µM), for inactives: top-dose activity, negative = less viability, hits mostly cytotoxic; hit rate 1.6% among 360,000;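 further: NT is the 2HG producing partner of a matched IDH1 knockdown line; 0% = DMSO-treated cells and -100% = media-only wells without cells; nearly all actives have a fitted effect of over 55% in size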
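HT-1080-NT fibrosarcoma cells (2HG-overproducing), 750 cells/well in RPMI with 5% FBS, dosed after 2 h and incubated 48 h at 37C. CellTiter-Glo luminescence normalized to DMSO and no-cell wells; concentration-response curves fitted and classed.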
* marks the source's active call; other numbers are inactive results; ? = inconclusive; . = no result shown; [ ] = dose if it differs, or a comment. The call rests on the fitted dose curve; in most records, active means well fitted curve in the direction sought with a large enough effect; inconclusive means small, poorly fitted or top-dose-only effect, or another doubt; inactive means no such curve, though single readings can be large; an effect the other way counts as inactive or inconclusive. Potency means the concentration at half of the fitted maximal effect.

SMILES	HT1080 IDH1KD tx	TDP1 cell CPT	TGFb inhibitor	HepG2 viability	TDP1 cell noCPT	HT1080-NT tox
Cc1ccc(NS(=O)(=O)c2ccc(C(=O)N3CCC3)cc2)cc1	-14%	?	-22%	-8%	?	-5%
CC(=O)NC(c1ccccc1)c1nc(-c2ccc(F)c(Cl)c2)cs1 (centres undefined)	-4%	?	6%	-11%	?	-8%
O=S(=O)(c1ccc(Cl)c(NC(=S)N/N=C/c2ccc(O)cc2)c1)N1CCOCC1	-15%	4.1µM*	?	-16%	4.6µM*	-21%
CCN1C(=O)[C@H]2[C@@H](c3ccc(C(F)(F)F)cc3)N[C@]3(CCCN(Cc4cccn4C)C3=O)[C@H]2C1=O	3%	?	?	-17%	?	-13%
CCOc1cc(Cl)c(CNCCCN2CCOCC2)cc1OC	-11%	28%	6%	-23%	-13%	10%
COc1ccc(Nc2nc(-c3cccs3)nc3ccccc23)cc1S(=O)(=O)N1CCOCC1	?	18µM*	?	-37%	3.3µM*	16µM*
CCOC(=O)C1=C(COC(=O)/C=C/c2ccc(OC)c(OC)c2)NC(=O)NC1C (centres undefined)	9%	-27%	7%	2%	?	-2%
COc1ccc(NC(=O)c2c(C)oc3ccc(O)c(CN4CCC(C)CC4)c23)cc1Cl	.	9.2µM*	13µM*	10µM*	?	.
COc1ccc2c(c1)C=C(CN1CCN(C(C)C)C(CCO)C1)CO2 (centres undefined)	0%	-18%	1%	-1%	-14%	-8%
CN(C(=O)c1cccc(NC(=O)Cc2ccc(NC(=O)C3CCN(C(=O)c4ccccc4)CC3)cc2)c1)C1CCCC1	-17%	?	19%	-1%	?	-4%
O=C(Nc1nnc(S(=O)(=O)N2CCCc3ccccc32)s1)c1cccc(Cl)c1	.	?	?	-40%	18µM*	.
CCOC(=O)C(C)Sc1ncc(OC)c(Sc2ccc(Cl)cc2)n1 (centres undefined)	-3%	-8%	9%	-13%	-1%	-2%
NC(=O)NC(CCC(=O)O)C(=O)O (centres undefined)	-1%	-4%	-12%	-40%	-7%	-5%
COc1ccc(N2CCC(CNC(=S)Nc3c(C)cc(C)cc3C)C2)cc1 (centres undefined)	6%	?	?	-13%	?	-1%
C=CCn1c2ccccc2c2n[nH]c(=S)nc21	-2%	-15%	3%	-35%	?	0%
COC(=O)Nc1ccc(S(=O)(=O)N2c3ccccc3CCC2C)cc1 (centres undefined)	?	4.6µM*	?	-16%	2.6µM*	2.8µM*
Cc1cc(SCC(=O)c2ccc(O)c(O)c2)n2nc(C)c(-c3ccccc3)c2n1	9.2µM*	18µM*	18µM*	-28%	15µM*	8.2µM*
NS(=O)(=O)c1ccc(CCNC(=O)c2coc3ccccc3c2=O)cc1	-11%	2%	-4%	-23%	-14%	?
COc1cc(/C=N/Nc2nc3ccccc3s2)ccc1OC(=O)c1ccccc1F	?	6.5µM*	6%	-2%	4.6µM*	-18%
O=C(Nc1nc2ccccc2n1CCOc1ccc(Cl)cc1)c1ccco1	-19%	26µM*	-23%	-43%	18µM*	-16%
O=C(N/N=C/c1ccncc1)c1nc(-c2ccccc2)n2c1CCCCC2	-5%	7.3µM*	0%	2%	7.3µM*	2%
Cc1cnc(C)c(-c2cccc3c2OC(CNC(=O)c2cc(C)on2)C3)n1 (centres undefined)	.	-1%[9.04 µM]	.	.	-7%	.
O=C(c1ccncc1)c1ccc(NS(=O)(=O)c2ccc(Br)s2)cc1	0%	16µM*	2%	-32%	18µM*	-2%
CC(C)COc1ccc(C(=O)CCN2CCCCC2)cc1	?	5.2µM*	?	-95%	2.9µM*	18µM*
CNS(=O)(=O)c1cccc(C(=O)OCC(=O)c2c(N)n(Cc3ccccc3)c(=O)n(C)c2=O)c1	-9%	15µM*	-26%	-12%	?	-7%
SMILES	HT1080 IDH1KD tx	TDP1 cell CPT	TGFb inhibitor	HepG2 viability	TDP1 cell noCPT	HT1080-NT tox
Cc1c(NC(=O)c2ccccc2)cccc1[N+](=O)[O-]	3%	-1%	1%	-1%	-9%	-1%
CN(C)S(=O)(=O)c1ccc(NC(=O)C2CC(=O)N(Cc3ccccc3)C2)cc1 (centres undefined)	10%	7%	-21%	-4%	-8%	9%
COc1ccc(C2=NOC(C(=O)NCc3ccco3)C2)cc1 (centres undefined)	6.3µM*	4µM*	0%	2%	2.8µM*	7.1µM*
COC(=O)[C@@]12C[C@@H](CC(=O)NCc3ccc(C)o3)C(=O)N(Cc3ccccc3)C1=CCC(C)(C)C2	-19%	?	.	.	?	-13%
CN1CCN(S(=O)(=O)c2ccc(N(C)Cc3ccc(C(F)(F)F)cc3)c([N+](=O)[O-])c2)CC1	?	10µM*	0%	-22%	13µM*	?
COC(=O)c1cc2sccc2n1CC(=O)Nc1ccc(C)cc1C	.	-26%	13%	1%	-23%	.
CC(=O)C1CCC2C3CCC4=CC(=O)CCC4(C)C3(F)C(O)CC12C (centres undefined)	?	23µM*	0%	-2%	23µM*	11%
CCOC(=O)c1ccc(NC(=O)NNS(=O)(=O)c2cc(OC)ccc2OC)cc1	3%	-1%	0%	0%	4%	2%
Cc1c(C(=O)N2CCC(C)CC2)oc2ccc3c(c12)C(O)CC1(CCCCC1)O3 (centres undefined)	9.2µM*	16µM*	?	-15%	?	?
Cc1nn(-c2ccc(Cl)cc2)c(Cl)c1/C=N/NC(=O)c1ccc(NS(=O)(=O)c2cccs2)cc1	?	18µM*	?	-13%	18µM*	?
OCCN1CCN(c2ncnc3c2ncn3[C@H]2CN(Cc3ccc(F)cc3)C[C@@H](CO)O2)CC1	-1%	?	0%	1%	?	-3%
COc1ccc(OC)c(C(=O)CSc2nnc(C3CC3)n2C2CC2)c1	0%	?	-5%	-34%	-28%	4%
Cc1oc(-c2cccc(Cl)c2)nc1CN1CCC(C(=O)NCCCN2CCCC2=O)CC1	-2%	2%	-1%	-5%	-5%	-12%
Clc1ccc(-c2nc3c4ccccc4ccn3c2Cc2ccccc2)cc1	0%	16µM*	9%	-6%	10µM*	-16%
CCNC(=S)N(CCc1c(C)[nH]c2ccc(Cl)cc12)Cc1ccco1	?	?	?	-34%	?	?
O=C(NCc1cccs1)C1CCN(c2nc3ccccc3o2)CC1	-6%	?	6%	-8%	-25%	-1%

Screens (PubChem)
